Most compounds without a hit are left out; they make up all but 4.5% or so of the library.
PfHsp90 set2 = inhibits growth of yeast expressing Plasmodium falciparum Hsp90; inhibition, % at 9.4 µM; S. cerevisiae expressing PfHsp90, BacTiter-Glo ATP, 48 h; yeast lacking PDR1 and PDR3 efflux regulators; AID 504621; hit rate 0.32% among 310,000;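 active = every replicate shows inhibition above about 80%, whatever the replicate mean, limit read from the data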;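 note: 0% = DMSO neutral controls and 100% = 20 µM radicicol positive controls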
SKKanGAS inh = inhibitors of SKKanGAS S. pyogenes growth in kanamycin (SK-promoter or general growth effect); BacTiter-Glo, 6 h; inhibition, % at 7.5 µM; hit rate 1.3% among 300,000;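 active = mean replicate score, as percent of positive control median, at least 50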;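 note: strain carries kanamycin resistance gene driven by streptokinase promoter and grows in 40 µg/ml kanamycin; loss of luminescence reflects streptokinase promoter inhibition or plain growth inhibition; 0% = median of DMSO wells and 100% = positive control at its reference dose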
tim10-1 inh = tim10-1 yeast growth inhibition. S. cerevisiae tim10-1 ts strain growth, BacTiter-Glo, 24 h. inhibition, % at 20 µM. hit rate 2.2% among 330,000;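 active = inhibition of at least 40%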;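 note: mutant grown at 25 °C; 0% = DMSO wells with yeast and 100% = wells holding no yeast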
tim23-1 inh = growth inhibitors of tim23-1 mutant yeast; S. cerevisiae tim23-1 growth, BacTiter-Glo luminescence, 24 h; inhibition, % at 20 µM; hit rate 1.3% among 330,000; AID 463212;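 active = growth inhibition of the mutant yeast at or above 50%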;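 note: temperature-sensitive mutant grown at 25 °C; plate controls were DMSO-treated mutant yeast for no effect and medium wells lacking yeast for full effect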
NLRP3 yeast inh = NALP3 inhibition in yeast; hit rate 0.39% among 330,000; inhibition, % at 10 µM; Yeast reconstituted NLRP3/ASC/caspase-1, beta-gal luminescence, 24 h; AID 2825;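 active = inhibition of 50% or more; inactive = inhibition below 50%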;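 note: plate controls were induced DMSO wells for no effect and uninduced yeast grown without galactose for full effect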
TIM10 inh = TIM10 yeast growth inhibition | hit rate 1.4% among 330,000 | S. cerevisiae TIM10 strain growth, BacTiter-Glo luminescence, 24 h | inhibition, % at 10 µM;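 active = inhibition of 40% or more at the single tested concentration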;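 note: wild-type TIM10 isogenic control strain grown at permissive 25 °C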
tim10-1 confirm = confirmation of tim10-1 mutant yeast growth inhibitors; shares compounds with tim10-1 inh; S. cerevisiae tim10-1 ts strain growth, BacTiter-Glo, 24 h; inhibition, % at 20 µM; hit rate 56% among 7,400; AID 463213;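 active = inhibition of yeast growth at or above a set limit in either of two repeat tests at 20 µM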;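 note: tim10-1 mutant grown at permissive 25 °C to find synthetic lethal compounds; 0% = DMSO yeast wells and 100% = medium wells without yeast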
TIM10 conf = confirmation of TIM10 yeast growth inhibitors; shares compounds with TIM10 inh; S. cerevisiae tim10 strain growth, BacTiter-Glo luminescence, 24 h; inhibition, % at 10 µM; hit rate 63% among 4,600; AID 463215;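 active = inhibition of yeast growth at or above a set limit in either of two replicates at 10 µM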;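 note: this counterscreen used the strain with wild-type TIM10; 0% = yeast with DMSO and 100% = medium wells lacking yeast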
tim23-1 conf = confirmation of tim23-1 mutant yeast growth inhibitors; shares compounds with tim23-1 inh; S. cerevisiae tim23-1 growth, BacTiter-Glo luminescence, 24 h; inhibition, % at 20 µM; hit rate 83% among 4,400; AID 463218;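 active = inhibition above about 39% in either of two replicate wells at 20 µM, limit read from the data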;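 note: temperature-sensitive tim23-1 mutant grown at 25 °C; 0% = DMSO wells with yeast and 100% = medium wells without yeast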
The depositor's hits bear a star; x = no result shown.

SMILES	PfHsp90 set2	SKKanGAS inh	tim10-1 inh	tim23-1 inh	NLRP3 yeast inh	TIM10 inh	tim10-1 confirm	TIM10 conf	tim23-1 conf
CC(C)Sc1nc(N)nc(-c2cccs2)c1C#N	-194.4	21.4	48.1*	64.5*	-17.9	24.0	28.5	x	18.6
Nc1ncnc2c1ncn2[C@@H]1O[C@H](COP(=O)(O)O)[C@@H](O)[C@H]1O	70.1	-3.3	87.3*	83.8*	9.7	76.3*	84.6*	65.9*	90.4*
O=C(Nc1ccccc1N1CCOCC1)c1cc(-c2ccncc2)nc2ccccc12	4.4	4.1	34.6	31.0	16.3	19.1	x	x	x
O=C(Nc1cc(Cl)cc(Cl)c1)c1cccc(OC(F)F)c1	x	10.0	78.5*	84.9*	4.9	67.9*	79.2*	65.5*	72.3*
CCOc1ccc(/C=C2/Sc3ccc(C(=O)NCC4CCCO4)cc3N(C)C2=O)cc1OC (configuration not stated)	32.3	26.4	20.1	15.1	-3.5	32.6	x	x	x
COc1ccc(Nc2ccc([N+](=O)[O-])cn2)cc1	14.4	2.6	3.9	18.9	37.9	-3.9	x	x	x
CCOC(=O)/C=C/C(=O)Nc1ccc(Oc2ccccc2)cc1	x	-5.0	49.8*	54.7*	-4.2	33.5	49.2*	x	65.8*
CC1Cc2ccccc2N1C(=S)NC(=O)c1cccc(Br)c1 (configuration not stated)	-164.6	93.2*	44.4*	52.1*	9.8	59.0*	32.1*	5.2	58.1*
CS(=O)(=O)N1CCCC(C(=O)Nc2ccc(F)c(F)c2)C1 (configuration not stated)	29.5	x	-13.6	1.2	5.2	7.3	x	x	x
COc1ccc(NC(=O)CS(=O)c2cccc(Cl)c2)cc1 (configuration not stated)	9.8	-0.6	-13.1	-5.4	7.9	3.2	x	x	x
Cc1ccc(NC(=O)CCSc2nnc(C)s2)cc1	x	-2.0	9.1	-14.1	13.8	-3.6	x	x	x
Cc1ccc(/C(N)=N/OC(=O)Cc2cccc3ccccc23)cc1	-6.3	-8.2	56.9*	50.4*	12.6	61.8*	57.7*	54.0*	45.5*
Cc1ccccc1/C(N)=N/OC(=O)c1ccc(F)cc1	-6.8	10.1	43.6*	73.7*	-14.2	72.6*	42.8*	55.8*	66.6*
O=C(COC(=O)Cc1ccccc1[N+](=O)[O-])Nc1nnc(-c2ccccc2)o1	2.7	46.9	6.7	-2.0	-8.2	-5.7	x	x	x
COc1ccccc1N1N=C(c2ccc([N+](=O)[O-])cc2)CC1c1ccccc1 (configuration not stated)	-0.5	-7.4	8.6	23.5	24.4	1.6	x	x	x
N#C/C(=C\c1cc2c(cc1Br)OCO2)C(=O)NCC1CCCO1 (configuration not stated)	-4.7	0.3	67.2*	86.6*	21.8	64.7*	66.9*	72.0*	77.5*
Cc1cccc(/C(N)=N/OC(=O)c2ccoc2C)c1	-47.6	-5.9	44.0*	67.3*	12.0	55.4*	55.0*	39.2*	49.9*
COc1cc(C(=O)OCC(=O)N2CCN(C(C)=O)CC2)ccc1OCC(C)C	-19.1	-13.4	15.0	18.3	0.3	3.4	x	x	x
COc1cccc(C(N)=O)c1	14.0	1.4	20.0	14.1	7.2	1.6	x	x	x
COC(=O)C1=C(C)N(c2cc(C)cc(C)c2)/C(=C/c2ccco2)C1=O	0.5	-7.5	55.4*	54.1*	-4.8	39.4	28.1	x	50.0*
COc1ccc(-n2cccc2/C=C/[N+](=O)[O-])cc1	-13.7	25.8	62.0*	83.1*	7.4	59.1*	52.8*	-8.6	72.7*
O=Cc1cc2ccccc2nc1SCc1ccc(Cl)cc1	x	51.4*	63.7*	78.2*	14.3	50.4*	55.4*	62.6*	64.0*
O=C(CN1C(=O)NC2(CCCCC2)C1=O)Nc1ccc(Cl)c(S(=O)(=O)N2CCOCC2)c1	7.2	x	-12.9	-7.9	12.3	7.1	x	x	x
Cn1c(SCc2ccccc2Cl)nc2ccccc21	-3.7	17.5	19.8	21.3	11.1	21.4	x	x	x
CCc1ccc(OCC2c3cc(OC)c(OC)cc3CCN2C(=S)NCCOC)cc1 (configuration not stated)	-15.5	12.0	11.8	9.7	18.0	9.4	x	x	x
SMILES	PfHsp90 set2	SKKanGAS inh	tim10-1 inh	tim23-1 inh	NLRP3 yeast inh	TIM10 inh	tim10-1 confirm	TIM10 conf	tim23-1 conf
Cc1cc(NC(=O)OC2CCCCC2)ccc1[N+](=O)[O-]	-26.4	7.4	48.7*	53.2*	27.6	33.6	24.9	x	55.2*
Cc1ccc(/C(N)=N/OC(=O)c2ccc(Cl)cc2Cl)cc1	-100.1	7.6	47.4*	79.7*	13.1	87.7*	24.9	-0.8	43.5*
COc1ccc(/C(N)=N/OC(=O)c2cccs2)cc1	-12.8	8.5	42.8*	71.2*	8.4	62.9*	59.8*	67.8*	88.0*
Cc1nc2cc(C(=O)NCc3ccc4c(c3)OCO4)ccc2n1-c1ccc(Br)cc1	6.5	2.6	47.1*	52.1*	-2.2	14.8	39.0*	x	47.6*
CN1OC[C@@H]2CN(C(=O)CCc3ccccc3)[C@H](c3cccc(N4CCOCC4)c3)C[C@@H]21	-0.4	x	x	x	x	x	x	x	x
O=C(O)CNC(=S)N(Cc1ccccc1)Cc1cccs1	-6.4	x	1.9	10.8	2.5	-9.4	x	x	x
N/C(CC(=O)Nc1ccc(F)c(Cl)c1)=N\OC(=O)c1cccs1	-23.8	-4.8	53.7*	72.6*	1.0	80.8*	36.8*	86.4*	83.2*
CCN(C[C@H]1N[C@@](CC)(C(=O)OC)[C@H]2C(=O)N(C)C(=O)[C@@H]12)C(=O)COc1ccccc1	7.1	x	-8.3	-3.3	-0.5	2.8	x	x	x
CC1CN(C(=O)CS(=O)(=O)Cc2ccc(Cl)cc2)CC(C)O1 (configuration not stated)	-4.4	1.7	-10.3	-5.6	0.7	-5.6	x	x	x
O=[N+]([O-])c1cc(/C=N/Nc2nc(N3CCCCC3)nc(N3CCCCC3)n2)ccc1O	0.6	3.5	48.7*	50.5*	-10.4	52.1*	39.1*	-4.5	51.6*
CCNc1ccc2noc3c2c1C(=O)c1ccccc1-3	-8.5	13.0	55.6*	60.2*	16.3	29.2	44.1*	x	49.1*
C[C@]12c3[nH]c4ccc(Cl)cc4c3CCN1C(=O)[C@@H](CC(=O)NCCC1=CCCCC1)C[C@@H]2C(=O)N1CCCCC1	-8.8	x	16.5	31.6	x	-2.1	x	x	x
N/C(=N\OC(=O)Nc1ccccc1)c1cccc(C(F)(F)F)c1	-4.6	-5.2	53.6*	63.7*	6.9	14.2	41.1*	x	49.1*
FC(F)(F)c1cccc(Oc2nc(-c3ccccc3)nnc2C(F)(F)F)c1	x	3.9	53.8*	55.1*	7.7	46.2*	47.9*	38.1*	46.2*
O=C(CNC(=O)[C@@H]1Cc2ccccc2CN1)NCc1ccco1	15.3	0.2	18.1	9.6	11.5	-5.6	x	x	x
C=CCn1c(SCC(=O)Nc2c(C)n(C)n(-c3ccccc3)c2=O)nnc1-c1cccnc1	13.7	x	9.4	9.2	1.4	-2.9	x	x	x

Screening data: PubChem, several laboratories
